About 7,900 targets were measured; listed, in parts, are those with a hit and a random draw of the rest. About 0.6% of all pairs of compound and target were hits. Values without a mark were called inactive.
Columns and labels:
Assay in all cases: log2 fold change, soluble protein after heating vs DMSO (PISA); higher = thermal stabilisation; K562 cells, 10 uM, 30 min; active = over 0.2 and 3.5 SD of the protein, either way, in both replicates (recomputed)
[1] = compound: Cc1ccc(NC(=O)c2ccc(CN3CC[C@H](N(C)C)C3)c(C(F)(F)F)c2)cc1Nc1nccc(-c2cncnc2)n1 [bafetinib]
Method in brief: (§1)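 Thermal stability values are relative to control samples and come from duplicates. They are expressed as log2 fold changes. For measurement, K562 cells (2×10^6 cells/mL) received 10 μM compound for 30 min, and aliquots were heated for 3 min over 48°C-58°C, pooled, and extracted at 4°C in PBS with 0.5% NP-40. Soluble protein, the supernatant after 21,000xg for 90 min, was quantified by TMTpro 16plex LC-MS/MS with equalised channel sums.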

[2] = compound: Cc1cccc(CC(=O)N2CCc3c2ccc(-c2cn(C)c4ncnc(N)c24)c3F)n1
Method in brief: as §1

[3] = compound: Cc1cn(-c2cc(NC(=O)c3ccc(C)c(Nc4nccc(-c5cccnc5)n4)c3)cc(C(F)(F)F)c2)cn1 [nilotinib]
Method in brief: as §1

[4] = compound: Cc1nc(Nc2n[nH]c3c2CN(C(=O)N[C@H](CN(C)C)c2ccccc2)C3(C)C)c2sccc2n1
Method in brief: as §1

[5] = compound: Cc1nc(Nc2ncc(C(=O)Nc3c(C)cccc3Cl)s2)cc(N2CCN(CCO)CC2)n1 [dasatinib]
Method in brief: as §1

[6] = compound: Cc1ncc(-c2ccnc(Nc3ccc(S(C)(=O)=O)cc3)n2)n1C(C)C
Method in brief: as §1

[7] = compound: Cn1cc(-c2ccc3c(c2)CCN3C(=O)Cc2cccc(C(F)(F)F)c2)c2c(N)ncnc21
Method in brief: as §1

[8] = compound: Cn1cc(-c2ccc3nnc(C(F)(F)c4ccc5ncccc5c4)n3n2)cn1
Method in brief: as §1

[9] = compound: Cn1cncc1[C@@](N)(c1ccc(Cl)cc1)c1ccc2c(c1)c(-c1cccc(Cl)c1)cc(=O)n2C [tipifarnib]
Method in brief: as §1

[10] = compound: FC(F)(F)c1ccc(/C=C/c2nc(COc3ccc(CCCCn4ccnn4)cc3)co2)cc1 [mubritinib]
Method in brief: as §1

UniProt Q9Y248, sequence (Q9Y248 whole entry, looked up): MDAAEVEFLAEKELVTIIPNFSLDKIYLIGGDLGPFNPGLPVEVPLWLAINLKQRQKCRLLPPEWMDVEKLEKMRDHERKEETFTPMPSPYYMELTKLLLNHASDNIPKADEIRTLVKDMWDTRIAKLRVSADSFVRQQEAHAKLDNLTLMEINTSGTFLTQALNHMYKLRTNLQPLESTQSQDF
UniProt Q9BYC5, sequence (Q9BYC5 whole entry, looked up): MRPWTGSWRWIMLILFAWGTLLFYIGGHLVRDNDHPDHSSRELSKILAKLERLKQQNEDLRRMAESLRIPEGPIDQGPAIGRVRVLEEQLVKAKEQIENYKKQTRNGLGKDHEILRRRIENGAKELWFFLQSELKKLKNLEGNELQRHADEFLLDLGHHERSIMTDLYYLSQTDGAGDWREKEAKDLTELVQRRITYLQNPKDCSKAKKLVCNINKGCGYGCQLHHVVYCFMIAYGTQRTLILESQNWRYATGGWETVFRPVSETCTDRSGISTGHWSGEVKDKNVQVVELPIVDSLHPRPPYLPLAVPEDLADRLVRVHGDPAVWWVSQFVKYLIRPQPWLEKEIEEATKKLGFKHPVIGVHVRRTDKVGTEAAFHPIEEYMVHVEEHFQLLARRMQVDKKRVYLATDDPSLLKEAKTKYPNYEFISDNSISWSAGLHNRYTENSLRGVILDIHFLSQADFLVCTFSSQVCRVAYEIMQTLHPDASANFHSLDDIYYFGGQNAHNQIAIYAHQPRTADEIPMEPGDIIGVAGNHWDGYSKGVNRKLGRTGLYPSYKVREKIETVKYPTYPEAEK
UniProt Q8WUI4, sequence (Q8WUI4 whole entry, looked up): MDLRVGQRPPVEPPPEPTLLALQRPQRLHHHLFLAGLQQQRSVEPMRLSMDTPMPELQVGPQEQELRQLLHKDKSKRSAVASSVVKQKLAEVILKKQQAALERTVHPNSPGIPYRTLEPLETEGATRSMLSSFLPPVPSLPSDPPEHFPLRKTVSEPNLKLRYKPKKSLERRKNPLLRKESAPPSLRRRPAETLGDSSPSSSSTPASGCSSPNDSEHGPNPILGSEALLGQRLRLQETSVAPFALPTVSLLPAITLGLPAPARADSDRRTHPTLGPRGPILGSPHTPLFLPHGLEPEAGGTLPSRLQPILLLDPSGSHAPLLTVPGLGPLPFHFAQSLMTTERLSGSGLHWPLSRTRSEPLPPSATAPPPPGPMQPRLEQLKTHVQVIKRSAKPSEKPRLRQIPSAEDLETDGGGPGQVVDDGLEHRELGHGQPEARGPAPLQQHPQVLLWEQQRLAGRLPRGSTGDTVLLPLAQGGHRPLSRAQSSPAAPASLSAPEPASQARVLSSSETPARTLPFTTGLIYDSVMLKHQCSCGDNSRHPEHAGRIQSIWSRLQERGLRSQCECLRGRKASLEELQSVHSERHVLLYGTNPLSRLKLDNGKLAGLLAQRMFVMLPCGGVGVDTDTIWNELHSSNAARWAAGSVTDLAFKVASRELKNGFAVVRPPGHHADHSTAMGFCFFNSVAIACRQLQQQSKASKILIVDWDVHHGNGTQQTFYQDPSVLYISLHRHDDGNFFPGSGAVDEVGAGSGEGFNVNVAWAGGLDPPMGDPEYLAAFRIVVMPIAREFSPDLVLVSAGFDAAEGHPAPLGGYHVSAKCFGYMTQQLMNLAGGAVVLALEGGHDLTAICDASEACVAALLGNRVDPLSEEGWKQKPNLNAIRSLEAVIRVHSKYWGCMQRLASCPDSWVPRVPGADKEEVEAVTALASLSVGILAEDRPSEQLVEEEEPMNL
UniProt P11142, sequence (P11142 whole entry, looked up): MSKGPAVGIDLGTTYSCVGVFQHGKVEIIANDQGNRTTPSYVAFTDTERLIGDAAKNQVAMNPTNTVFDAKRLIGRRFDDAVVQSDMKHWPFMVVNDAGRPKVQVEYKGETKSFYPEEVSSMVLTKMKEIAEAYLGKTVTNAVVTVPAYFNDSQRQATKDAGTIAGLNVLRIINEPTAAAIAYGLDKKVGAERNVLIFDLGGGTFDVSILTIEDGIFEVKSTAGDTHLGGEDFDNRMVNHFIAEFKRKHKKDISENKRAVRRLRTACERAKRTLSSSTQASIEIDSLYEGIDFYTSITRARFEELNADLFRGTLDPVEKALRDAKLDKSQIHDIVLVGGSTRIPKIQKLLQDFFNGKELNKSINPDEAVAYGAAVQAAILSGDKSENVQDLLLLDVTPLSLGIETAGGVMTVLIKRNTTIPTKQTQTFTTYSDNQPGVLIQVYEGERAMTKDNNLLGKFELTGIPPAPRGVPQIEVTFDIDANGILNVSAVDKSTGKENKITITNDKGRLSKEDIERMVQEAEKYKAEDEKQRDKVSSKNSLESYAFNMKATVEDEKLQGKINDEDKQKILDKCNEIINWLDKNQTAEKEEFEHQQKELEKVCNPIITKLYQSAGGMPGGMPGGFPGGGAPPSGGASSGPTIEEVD
UniProt Q92769, sequence (Q92769 whole entry, looked up): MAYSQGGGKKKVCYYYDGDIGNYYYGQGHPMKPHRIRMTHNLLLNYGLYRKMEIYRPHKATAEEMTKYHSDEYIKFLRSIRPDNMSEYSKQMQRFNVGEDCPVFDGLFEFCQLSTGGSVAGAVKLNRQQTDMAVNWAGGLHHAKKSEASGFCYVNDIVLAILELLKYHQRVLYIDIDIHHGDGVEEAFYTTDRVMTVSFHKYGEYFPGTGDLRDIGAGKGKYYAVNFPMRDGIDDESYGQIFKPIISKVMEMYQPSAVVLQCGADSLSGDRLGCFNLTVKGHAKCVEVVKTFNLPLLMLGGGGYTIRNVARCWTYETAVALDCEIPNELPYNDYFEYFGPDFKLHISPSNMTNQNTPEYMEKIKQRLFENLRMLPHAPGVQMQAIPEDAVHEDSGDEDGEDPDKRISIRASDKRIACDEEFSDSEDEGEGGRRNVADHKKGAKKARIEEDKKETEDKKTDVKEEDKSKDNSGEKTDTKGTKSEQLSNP
UniProt Q13889, sequence (Q13889 whole entry, looked up): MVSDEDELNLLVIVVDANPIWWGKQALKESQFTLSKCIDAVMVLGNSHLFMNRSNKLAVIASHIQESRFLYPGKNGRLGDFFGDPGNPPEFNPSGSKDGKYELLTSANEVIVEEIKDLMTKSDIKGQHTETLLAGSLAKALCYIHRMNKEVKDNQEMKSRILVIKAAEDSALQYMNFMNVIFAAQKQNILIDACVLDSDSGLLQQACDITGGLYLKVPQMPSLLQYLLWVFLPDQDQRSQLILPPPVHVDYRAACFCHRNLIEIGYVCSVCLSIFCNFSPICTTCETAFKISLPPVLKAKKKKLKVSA
UniProt Q96I24, sequence (Q96I24 whole entry, looked up): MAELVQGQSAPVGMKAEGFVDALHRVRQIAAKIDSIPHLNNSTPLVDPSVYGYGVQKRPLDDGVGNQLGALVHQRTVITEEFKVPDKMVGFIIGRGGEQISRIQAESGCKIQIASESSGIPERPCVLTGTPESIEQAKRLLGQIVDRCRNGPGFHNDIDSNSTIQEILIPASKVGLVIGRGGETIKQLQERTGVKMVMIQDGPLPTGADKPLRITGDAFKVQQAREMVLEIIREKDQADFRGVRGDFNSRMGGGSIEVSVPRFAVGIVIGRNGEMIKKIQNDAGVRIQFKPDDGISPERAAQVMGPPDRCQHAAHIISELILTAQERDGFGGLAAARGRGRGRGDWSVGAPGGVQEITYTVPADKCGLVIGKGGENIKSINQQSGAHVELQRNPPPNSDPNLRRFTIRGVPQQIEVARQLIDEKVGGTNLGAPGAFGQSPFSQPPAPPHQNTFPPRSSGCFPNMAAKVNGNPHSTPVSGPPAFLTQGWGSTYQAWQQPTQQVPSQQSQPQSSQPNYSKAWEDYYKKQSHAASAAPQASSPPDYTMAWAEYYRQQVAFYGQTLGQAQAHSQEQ
UniProt Q9Y6M1, sequence (Q9Y6M1 whole entry, looked up): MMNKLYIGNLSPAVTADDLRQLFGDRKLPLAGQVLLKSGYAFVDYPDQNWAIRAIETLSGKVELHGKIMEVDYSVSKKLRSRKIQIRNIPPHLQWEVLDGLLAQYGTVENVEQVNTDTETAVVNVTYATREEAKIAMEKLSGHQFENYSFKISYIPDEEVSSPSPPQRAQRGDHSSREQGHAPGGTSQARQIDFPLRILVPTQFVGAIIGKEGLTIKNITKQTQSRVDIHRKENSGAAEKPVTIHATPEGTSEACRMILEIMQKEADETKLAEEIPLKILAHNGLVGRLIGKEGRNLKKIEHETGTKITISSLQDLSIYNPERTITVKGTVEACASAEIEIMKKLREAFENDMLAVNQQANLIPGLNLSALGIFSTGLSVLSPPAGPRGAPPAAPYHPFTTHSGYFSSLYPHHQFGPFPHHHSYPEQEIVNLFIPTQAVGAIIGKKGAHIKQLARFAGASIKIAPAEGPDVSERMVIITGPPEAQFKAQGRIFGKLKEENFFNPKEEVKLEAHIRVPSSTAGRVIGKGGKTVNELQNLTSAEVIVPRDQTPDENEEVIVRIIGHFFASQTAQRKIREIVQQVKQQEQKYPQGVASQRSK
UniProt Q86YM7, sequence (Q86YM7 whole entry, looked up): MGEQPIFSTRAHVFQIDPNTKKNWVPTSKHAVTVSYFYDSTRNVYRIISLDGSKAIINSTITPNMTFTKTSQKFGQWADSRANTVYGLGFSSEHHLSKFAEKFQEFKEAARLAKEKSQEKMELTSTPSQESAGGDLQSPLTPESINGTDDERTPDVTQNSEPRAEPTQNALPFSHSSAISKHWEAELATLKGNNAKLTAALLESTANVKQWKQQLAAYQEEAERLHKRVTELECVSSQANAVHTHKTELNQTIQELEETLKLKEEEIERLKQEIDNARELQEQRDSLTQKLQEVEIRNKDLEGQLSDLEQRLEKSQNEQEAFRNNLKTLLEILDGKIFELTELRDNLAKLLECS
UniProt Q8WXD5, sequence (Q8WXD5 whole entry, looked up): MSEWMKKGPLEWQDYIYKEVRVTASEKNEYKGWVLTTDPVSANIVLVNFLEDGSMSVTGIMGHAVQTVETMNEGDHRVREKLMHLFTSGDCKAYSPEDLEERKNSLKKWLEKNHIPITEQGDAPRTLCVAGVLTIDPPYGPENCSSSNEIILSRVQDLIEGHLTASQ

Row | Target | log2 fold change [1] | log2 fold change [2] | log2 fold change [3] | log2 fold change [4] | log2 fold change [5] | log2 fold change [6] | log2 fold change [7] | log2 fold change [8] | log2 fold change [9] | log2 fold change [10]
1 | GHDC (UniProt Q8N2G8) | -0.165 | 0.018 | 0.036 | -0.001 | 0.027 | -0.011 | 0.045 | 0.012 | 0.146 | 0.01
2 | GLCCI1 (UniProt Q86VQ1) | -0.074 | 0.037 | 0.073 | -0.103 | -0.066 | -0.094 | 0.03 | -0.175 | 0.075 | 0.011
3 | HSPA8 (UniProt P11142) | 0.008 | -0.008 | 0.081 | -0.001 | 0.03 | -0.003 | -0.029 | -0.003 | 0.037 | -0.002
4 | GEMIN6 (UniProt Q8WXD5) | -0.011 | -0.042 | 0.004 | 0.015 | -0.024 | -0.022 | 0.018 | 0.306 (active) | -0.002 | 0.067
5 | FKBP7 (UniProt Q9Y680) | 0 | -0.04 | 0.055 | -0.058 | 0.064 | 0 | 0.071 | 0.012 | 0.027 | 0.031
6 | HECTD1 (UniProt Q9ULT8) | 0.025 | 0.029 | -0.111 | -0.141 | -0.104 | -0.022 | -0.058 | -0.032 | -0.088 | -0.144
7 | GNB2 (UniProt P62879) | 0.12 | -0.002 | 0.077 | -0.018 | 0.057 | -0.012 | 0.028 | -0.032 | 0.003 | -0.028
8 | IFI30 (UniProt P13284) | -0.41 (active) | 0.007 | 0.068 | 0.015 | 0.016 | -0.049 | 0.097 | 0.002 | 0.04 | 0.044
9 | GNPAT (UniProt O15228) | -0.129 | 0.045 | -0.011 | -0.008 | 0.014 | -0.028 | 0.059 | 0.005 | 0.031 | 0.005
10 | GINS2 (UniProt Q9Y248) | -0.025 | 0.106 | -0.024 | -0.031 | -0.265 | 0.03 | -0.057 | -0.111 | -0.064 | 0.03
11 | FDFT1 (UniProt P37268) | 0.01 | 0.016 | 0.12 | 0.071 | 0.023 | -0.019 | 0.111 | -0.047 | 0.089 | 0.022
12 | HOMER1 (UniProt Q86YM7) | -0.016 | -0.002 | -0.02 | 0.046 | -0.054 | -0.008 | 0.003 | 0.117 | -0.031 | 0.089
13 | GATA1 (UniProt P15976) | -0.09 | 0.007 | 0.028 | 0.033 | 0.157 | -0.008 | -0.084 | -0.017 | -0.015 | -0.033
14 | GTF2H3 (UniProt Q13889) | -0.009 | 0.058 | 0.041 | 0 | 0.024 | -0.064 | -0.113 | -0.02 | -0.025 | 0.023
15 | GYG1 (UniProt P46976) | 0.237 | 0.035 | 0.635 (active) | -0.012 | 0.052 | -0.297 | -0.06 | -0.11 | -0.009 | -0.104
16 | HADHA (UniProt P40939) | 0.293 | 0.097 | 0.049 | -0.078 | -0.05 | 0.036 | 0.203 | 0.069 | -0.304 | 0.685 (active)
17 | GIGYF2 (UniProt Q6Y7W6) | -0.076 | 0.045 | -0.161 | -0.105 | -0.22 | -0.023 | 0.054 | -0.025 | -0.119 | -0.03
18 | HDAC7 isoform 5 (UniProt Q8WUI4) | -0.023 | 0.033 | 0.024 | -0.378 (active) | -0.134 | -0.161 | 0.026 | -0.021 | 0.093 | -0.006
19 | FNTA (UniProt P49354) | -0.024 | -0.009 | -0.002 | 0.104 | 0.165 | 0.019 | 0.036 | 0.091 | 0.429 (active) | 0.013
20 | IGF2BP2 (UniProt Q9Y6M1) | 0.121 | 0.004 | -0.058 | -0.018 | 0.038 | -0.039 | -0.228 | -0.191 | 0.069 | -0.071
21 | FUBP3 (UniProt Q96I24) | -0.035 | 0.009 | -0.051 | 0.035 | -0.024 | 0.167 | -0.059 | -0.045 | 0.014 | -0.052
22 | IFRD2 isoform 2 (UniProt Q12894) | -0.083 | -0.019 | 0.153 | 0.047 | 0.028 | 0.236 | 0.07 | -0.176 | 0.08 | 0.073
23 | GMEB1 (UniProt Q9Y692) | -0.12 | -0.048 | -0.04 | -0.036 | -0.06 | 0.001 | 0.019 | 0.044 | -0.204 | -0.03
24 | FUT8 (UniProt Q9BYC5) | -0.062 | -0.042 | -0.008 | 0.006 | 0.031 | 0.054 | -0.276 | 0.022 | – | -0.037
25 | GCDH (UniProt Q92947) | -0.047 | 0.007 | 0.002 | 0.017 | -0.059 | -0.001 | 0.08 | -0.129 | -0.007 | -0.028
26 | HSPA8 (UniProt E9PK54) | 0.096 | -0.069 | -0.105 | -0.011 | 0.011 | 0.072 | -0.409 (active) | 0.062 | 0.227 | 0.024
27 | HDAC2 (UniProt Q92769) | 0.137 | -0.046 | -0.01 | 0.009 | 0.007 | -0.002 | -0.01 | -0.001 | 0.027 | 0.015
28 | GDI1 (UniProt P31150) | 0.002 | 0.024 | 0.001 | 0.017 | -0.053 | -0.024 | 0.035 | 0.01 | -0.06 | 0.062
29 | GUSB (UniProt P08236) | 0.016 | -0.013 | 0.218 | -0.115 | 0.053 | 0.117 | -0.059 | -0.007 | 0.16 | -0.136

— the supplement of paper PMC10849652
